HCMV inh = qHTS Assay for inhibitors of the human cytomegalovirus (HCMV); HFF cells, HCMV-luciferase reporter, 72 h; active compounds read low; activity change, negative = inhibition, % at 57.5 µM; 410,000 compounds, 4.5% hits; in the data active means activity change below about -60%; inconclusive means no clear call, values can overlap the other calls; inactive means above about -39%
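Luciferase read-out from HCMV-luciferase-infected HFFs (MOI 1 PFU/cell) 72 h post infection at 37C; compounds added after 16 h cell attachment; activity normalized between buffer-only basal and Salinomycin (10uM) inhibitor controls.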
Marburg entry inh = qHTS for inhibitors of binding or entry into cells for Marburg Virus. Marburg virus pseudotyped entry inhibition, cell reporter. Potency, µM (top dose mostly 37.8 µM), usual class: inhibitors. 300,000 compounds, 1.8% hits. AID 540276, 2011; calls by dose curve; tested in HEK293 cells
FMDV antiviral = High Throughput Screening for Foot and Mouth Disease Virus Antivirals. AID 1159524, 2015. 410,000 compounds, 1.2% hits. Potency, µM (doses to about 57.9 µM), hits mostly inhibitors. FMDV antiviral cell-based qHTS; calls by dose curve; tested in HEK293T cells; further: read-out not given here; nearly all actives have a fitted effect of over 45% in size
LASV entry inh = qHTS for Inhibitors of binding or entry into cells for Lassa Virus; Lassa virus pseudotype entry inhibition, cell reporter; AID 540256, 2011; 300,000 compounds, 1.2% hits; Potency, µM (top dose mostly 37.9 µM), most hits filed as inhibitors; calls by dose curve; tested in HEK293 cells; further: nearly all actives have a fitted effect of over 50% in size
Large screens that a line does not name were inactive; ! = not confirmed by another sample. In the library only some 6.2% were active in any assay of this set; here they are far more common.

O=C(CN1CCN(c2cccc(C(F)(F)F)c2)CC1)NCc1ccccc1	LASV entry inh 8.9µM
COC(=O)C1=C(C)N(Cc2ccccc2)C(=NCc2ccc3c(c2)OCO3)N[C@H]1c1ccccc1	none (no result: Marburg entry inh, LASV entry inh)
Cc1nonc1OCCCNc1ccc([N+](=O)[O-])cc1Cl	HCMV inh -78
Cn1cc(CN2CCCC(C(=O)Nc3cccc(-n4cccn4)c3)C2)cn1 (configuration not stated)	none
COc1cc(C(=O)O/N=C(\N)Cc2ccc([N+](=O)[O-])cc2)cc(OC)c1OC	HCMV inh inconclusive, Marburg entry inh 2.51µM, FMDV antiviral inconclusive, LASV entry inh 3.16µM
CC1Cc2ccccc2N1C(=O)CN1C(=O)C(=O)N(Cc2ccccc2)C1=O (configuration not stated)	none
CCc1nc2c(OCc3ccc(Cl)cc3Cl)cccn2c1N(C)C(C)=O	FMDV antiviral inconclusive (no result: Marburg entry inh, LASV entry inh)
Cc1ccsc1-c1nc(CSCC(=O)N2CCN(c3ccccc3)CC2)c(C)o1	FMDV antiviral inconclusive (no result: LASV entry inh)
COc1ccc(S(=O)(=O)N2CCCCCC2)cc1C(=O)N(C)CC(=O)Nc1ccc(Cl)c(Cl)c1	HCMV inh inconclusive, Marburg entry inh inconclusive
CC1Cc2cc(S(=O)(=O)NCc3ccccc3)ccc2N1C(=O)C1CCC1 (configuration not stated)	Marburg entry inh inconclusive, LASV entry inh inconclusive
O=C(Nc1nc2ccc(F)cc2s1)C1=COCCO1	Marburg entry inh inconclusive, FMDV antiviral inconclusive, LASV entry inh 2.82µM
NS(=O)(=O)c1ccc(CCNC(=O)c2ccc([N+](=O)[O-])s2)cc1	HCMV inh -100, Marburg entry inh inconclusive, LASV entry inh inconclusive
COc1cc(-c2cnc3c(NC=O)cc(-c4ccccc4Cl)cn23)cc(OC)c1OC	HCMV inh -77 (no result: Marburg entry inh, LASV entry inh)
N=C1S/C(=C\c2cccc3ccccc23)C(=O)N1c1ccc(F)cc1	HCMV inh -71, Marburg entry inh inconclusive, LASV entry inh 8.9µM
CCOC(=O)c1c(Nc2ccc(OC)cc2)n[nH]c1C	none (no result: Marburg entry inh, FMDV antiviral, LASV entry inh)
O=C(NCc1ccccc1)c1nc(S(=O)(=O)Cc2ccccc2)ncc1Cl	HCMV inh -77.6, FMDV antiviral 31.6µM, LASV entry inh inconclusive
Cc1cc(=O)n2[nH]c(-c3ccc(C(C)(C)C)cc3)cc2n1	HCMV inh -63.3, Marburg entry inh inconclusive, LASV entry inh inconclusive
COC(=O)C1C(=O)C(C(=O)/C=C/c2ccccc2)C(=O)CC1(C)C (configuration not stated)	HCMV inh -82, FMDV antiviral inconclusive
O=C(CC(c1ccccc1)c1cc(Br)ccc1O)NCC1(c2ccccc2)CCCC1 (configuration not stated)	HCMV inh -105.1, Marburg entry inh inconclusive, FMDV antiviral inconclusive, LASV entry inh inconclusive
Cc1ccc(NC(=O)c2cnc3sc(N4CCOCC4)nn3c2=O)cc1N(C)C	FMDV antiviral 32µM (no result: LASV entry inh)
COC(=O)c1c(NC(=O)c2ccccc2)sc(Cc2ccccc2)c1C	HCMV inh -62
CCN1CCN(c2ncnc3scc(-c4ccc(C)c(C)c4)c23)CC1	HCMV inh -67, Marburg entry inh inconclusive
C#CCOCCOCCOCCNc1nc(N2CCN(C(=O)CCCCCCCCCCNC(=O)Cn3cc(C[C@@H](C)O)nn3)CC2)nc(N2CCN(C(=O)CCCCCCCCCCNC(=O)[C@H](CO)n3cc(CCCSC)nn3)CC2)n1	HCMV inh -85 (no result: Marburg entry inh, LASV entry inh)
COc1ccc(-c2nc(-c3cc4cc(Br)ccc4oc3=O)cs2)cc1	none (no result: Marburg entry inh)
Cc1nc(N2CCN(S(=O)(=O)c3ccc(F)cc3)CC2)c2c(-c3cccs3)csc2n1	HCMV inh -65.6, Marburg entry inh inconclusive, FMDV antiviral inconclusive, LASV entry inh inconclusive
O=C(CSc1n[nH]c(-c2cccs2)n1)NCc1ccc2c(c1)OCO2	none
N#CC1=C(Nc2ccccc2Cl)SC(c2ccccc2O)NC1=O (configuration not stated)	HCMV inh inconclusive (no result: Marburg entry inh, LASV entry inh)
O=S(NCc1ccccc1)C12CC3CC(CC(C3)C1)C2 (configuration not stated)	none (no result: FMDV antiviral)
Cc1ccc(C(C)C)cc1OCC(=O)N/N=C/c1ccc2c(c1)OCCO2	Marburg entry inh inconclusive, FMDV antiviral inconclusive, LASV entry inh 1.1µM
COc1ccc(CNC(=O)C2CCN(S(C)(=O)=O)CC2)c(OC)c1	HCMV inh inconclusive (no result: Marburg entry inh, LASV entry inh)
C[C@H]1CCCCO[C@@H](CN(C)CC2CC2)[C@@H](C)CN([C@@H](C)CO)C(=O)c2cc(NS(=O)(=O)c3ccccc3)ccc2O1	none (no result: Marburg entry inh, FMDV antiviral, LASV entry inh)
COc1cc(OC)c(S(=O)(=O)NC(C)C)cc1C(=O)O	none (no result: Marburg entry inh, LASV entry inh)
Cc1ccc(C(=O)NCCCNC(=O)c2ccc(Cl)cc2)cn1	none
CCCOc1ccc(Br)cc1/C=N/NC(=O)c1cc(OC)c(OC)c(OC)c1	Marburg entry inh inconclusive
CCOc1ccc(C2c3[nH]c4ccccc4c3CCN2C(=O)CSc2ccccc2)cc1 (configuration not stated)	LASV entry inh 6.31µM (no result: Marburg entry inh)
COc1cc(C=C(C#N)C#N)cc(O)c1O	none (no result: HCMV inh, FMDV antiviral, LASV entry inh)
COc1ccccc1N1CCN(CC(O)COc2ccc(S(=O)(=O)N3CCOCC3)cc2)CC1 (configuration not stated)	HCMV inh -70, Marburg entry inh inconclusive (no result: FMDV antiviral)
CCOc1cc(S(=O)(=O)n2ccnc2C(C)C)ccc1Cl	none (no result: Marburg entry inh)
O=C(NCc1ccco1)c1ccc(C(=O)NCc2ccco2)s1	none
CC1(C(=O)NS(=O)(=O)Cc2ccccc2C(F)(F)F)CCN1C(=O)C/C=C/c1ccccc1 (configuration not stated)	none (no result: Marburg entry inh, LASV entry inh)
CCOC(=O)Nc1ccc2c(CN(C)Cc3ccc(F)cc3)cc(=O)oc2c1	HCMV inh -92 (no result: LASV entry inh)
CCCNC(=O)CCn1nc(-c2ccc(C)cc2)c2ccccc2c1=O	HCMV inh -65! (no result: Marburg entry inh)
Cc1ccc(N2C(S)=C(C#N)C(=O)NC23CCCCC3)cc1	HCMV inh -60
COC(=O)c1ccc(Cl)c(NC(=O)CN2CCN(C)CC2)c1	none
Cc1cccc(NC(=O)CSc2nc3ccccc3c(=O)n2C)c1C	HCMV inh -68, FMDV antiviral inconclusive (no result: Marburg entry inh, LASV entry inh)
COc1ccc(C2CC(=O)Oc3c(C(CCN4CCCC(C)C4)c4ccc(N(C)C)cc4)c(OC)cc(OC)c32)cc1 (configuration not stated)	none (no result: Marburg entry inh, LASV entry inh)
CCCCOC(=O)NC1CCc2cc(OC)c(OC)c(OC)c2-c2ccc(SC)c(=O)cc21 (configuration not stated)	HCMV inh -80, Marburg entry inh inconclusive, LASV entry inh inconclusive
NS(=O)(=O)c1ccc(CCNC(=O)c2ccc(Cl)s2)cc1	none (no result: Marburg entry inh, LASV entry inh)
O=C(c1ccc(Cl)cc1)N1CCCCC(Sc2nnc(-c3ccc4c(c3)OCO4)o2)C1=O (configuration not stated)	HCMV inh -67, Marburg entry inh inconclusive, FMDV antiviral 10µM, LASV entry inh inconclusive
COc1ccc(OC)c(NC(=O)c2cccc(N3C(=O)C4C5C=CC(C6CC56)C4C3=O)c2)c1 (configuration not stated)	HCMV inh inconclusive, FMDV antiviral 25.1µM (no result: Marburg entry inh, LASV entry inh)
CS(=O)(=O)N1CCN=C1SCc1ccc([N+](=O)[O-])cc1	HCMV inh -65, Marburg entry inh inconclusive
Cc1cccn2c(=O)c3cc(C(=O)N(Cc4ccccc4)C(C)C)sc3nc12	Marburg entry inh 4µM, FMDV antiviral inconclusive, LASV entry inh inconclusive

Screening results deposited in PubChem BioAssay by National Center for Advancing Translational Sciences (NCATS).
